We go through seven compounds from ChEMBL document CHEMBL1961873, “Compounds: GSK PKIS; Assays: Nanosyn kinase panel” (2012).

Structures are written as SMILES.

The target in experiment [1] is MAP/microtubule affinity-regulating kinase 3 (Homo sapiens) (UniProt P27448). Particulars: at 1 µM.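 Further: reported values are averaged percent inhibition of MARK3.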
In experiment [2] the target is T1, MAP/microtubule affinity-regulating kinase 4 (Homo sapiens) (UniProt Q96L34).
T1 sequence (whole entry): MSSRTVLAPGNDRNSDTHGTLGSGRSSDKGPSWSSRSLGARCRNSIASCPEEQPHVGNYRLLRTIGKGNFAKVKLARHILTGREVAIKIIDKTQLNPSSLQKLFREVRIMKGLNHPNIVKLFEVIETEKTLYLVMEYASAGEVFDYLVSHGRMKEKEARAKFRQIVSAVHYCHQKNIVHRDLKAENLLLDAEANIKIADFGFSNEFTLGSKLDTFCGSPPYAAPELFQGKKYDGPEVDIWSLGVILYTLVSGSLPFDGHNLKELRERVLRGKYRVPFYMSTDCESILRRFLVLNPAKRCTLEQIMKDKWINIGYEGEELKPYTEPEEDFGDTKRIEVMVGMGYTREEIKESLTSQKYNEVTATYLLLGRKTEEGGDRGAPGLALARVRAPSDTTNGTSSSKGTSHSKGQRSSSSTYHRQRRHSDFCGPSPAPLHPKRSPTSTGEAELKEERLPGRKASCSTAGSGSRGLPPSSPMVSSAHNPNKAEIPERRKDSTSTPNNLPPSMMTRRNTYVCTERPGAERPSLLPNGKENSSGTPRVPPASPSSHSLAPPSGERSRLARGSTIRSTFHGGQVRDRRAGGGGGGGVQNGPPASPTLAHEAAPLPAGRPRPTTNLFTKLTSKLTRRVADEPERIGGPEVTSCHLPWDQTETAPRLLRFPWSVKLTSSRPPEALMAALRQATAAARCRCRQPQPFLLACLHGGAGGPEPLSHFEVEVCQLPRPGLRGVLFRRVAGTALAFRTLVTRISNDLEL
Particulars: at 0.1 µM.

Experiment [3] concerns the target T1, MAP/microtubule affinity-regulating kinase 4 (Homo sapiens). Particulars: at 1 µM.
Experiment [4] addresses Maternal embryonic leucine zipper kinase (Homo sapiens) (UniProt Q14680). Particulars: at 0.1 µM.
The target is the same in experiment [5]. Particulars: at 1 µM.
Experiment [6] concerns the target MAP kinase-interacting serine/threonine-protein kinase 1 (Homo sapiens) (UniProt Q9BUB5). Particulars: at 0.1 µM.
The target is the same in experiment [7]. The conditions noted are these: at 1 µM.
Experiment [8] deals with MAP kinase-interacting serine/threonine-protein kinase 2 (Homo sapiens) (UniProt Q9HBH9). Particulars: at 0.1 µM.
Experiment [9] has the same target. Particulars: at 1 µM.
The target of experiment [10] is Serine/threonine-protein kinase MARK2 (Homo sapiens) (UniProt Q7KZI7). The conditions noted are these: at 0.1 µM.
Experiment [11] shares this target. The conditions noted are these: at 1 µM.
Experiment [12] deals with PAS domain-containing serine/threonine-protein kinase (Homo sapiens) (UniProt Q96RG2). Particulars: at 0.1 µM.
For experiment [13] the target is unchanged. The conditions noted are these: at 1 µM.
The target in experiment [14] is Phosphorylase b kinase gamma catalytic chain, skeletal muscle/heart isoform (Homo sapiens) (UniProt Q16816). The conditions noted are these: at 0.1 µM.
For experiment [15] the target is unchanged. Particulars: at 1 µM.
Experiment [16] concerns the target T2, Phosphorylase b kinase gamma catalytic chain, liver/testis isoform (Homo sapiens) (UniProt P15735).
T2 sequence (whole entry): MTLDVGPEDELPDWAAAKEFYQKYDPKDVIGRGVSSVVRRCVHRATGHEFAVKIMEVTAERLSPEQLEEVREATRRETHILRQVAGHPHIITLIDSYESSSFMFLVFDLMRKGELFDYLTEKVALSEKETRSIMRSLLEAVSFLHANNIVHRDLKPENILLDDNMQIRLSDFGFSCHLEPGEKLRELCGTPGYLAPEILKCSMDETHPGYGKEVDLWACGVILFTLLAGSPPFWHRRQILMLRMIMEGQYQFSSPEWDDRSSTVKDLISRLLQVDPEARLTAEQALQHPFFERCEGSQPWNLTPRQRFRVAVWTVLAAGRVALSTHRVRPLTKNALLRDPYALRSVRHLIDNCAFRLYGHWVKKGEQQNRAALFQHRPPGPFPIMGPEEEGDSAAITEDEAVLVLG
The conditions noted are these: at 0.1 µM.

The target of experiment [17] is T2, Phosphorylase b kinase gamma catalytic chain, liver/testis isoform (Homo sapiens). The conditions noted are these: at 1 µM.
For experiment [18], the target named is Serine/threonine-protein kinase pim-1 (Homo sapiens) (UniProt P11309). The conditions noted are these: at 0.1 µM.
For experiment [19] the target is unchanged. The conditions noted are these: at 1 µM.
Experiment [20] has as its target Serine/threonine-protein kinase pim-2 (Homo sapiens) (UniProt Q9P1W9). Particulars: at 0.1 µM.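 Further: reported value is the mean percent inhibition of PIM2, measured in the GSK PKIS kinase inhibitor set screen.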

Chain of PAS domain-containing serine/threonine-protein kinase (Homo sapiens) (Q96RG2 whole entry, the tested form may be a part): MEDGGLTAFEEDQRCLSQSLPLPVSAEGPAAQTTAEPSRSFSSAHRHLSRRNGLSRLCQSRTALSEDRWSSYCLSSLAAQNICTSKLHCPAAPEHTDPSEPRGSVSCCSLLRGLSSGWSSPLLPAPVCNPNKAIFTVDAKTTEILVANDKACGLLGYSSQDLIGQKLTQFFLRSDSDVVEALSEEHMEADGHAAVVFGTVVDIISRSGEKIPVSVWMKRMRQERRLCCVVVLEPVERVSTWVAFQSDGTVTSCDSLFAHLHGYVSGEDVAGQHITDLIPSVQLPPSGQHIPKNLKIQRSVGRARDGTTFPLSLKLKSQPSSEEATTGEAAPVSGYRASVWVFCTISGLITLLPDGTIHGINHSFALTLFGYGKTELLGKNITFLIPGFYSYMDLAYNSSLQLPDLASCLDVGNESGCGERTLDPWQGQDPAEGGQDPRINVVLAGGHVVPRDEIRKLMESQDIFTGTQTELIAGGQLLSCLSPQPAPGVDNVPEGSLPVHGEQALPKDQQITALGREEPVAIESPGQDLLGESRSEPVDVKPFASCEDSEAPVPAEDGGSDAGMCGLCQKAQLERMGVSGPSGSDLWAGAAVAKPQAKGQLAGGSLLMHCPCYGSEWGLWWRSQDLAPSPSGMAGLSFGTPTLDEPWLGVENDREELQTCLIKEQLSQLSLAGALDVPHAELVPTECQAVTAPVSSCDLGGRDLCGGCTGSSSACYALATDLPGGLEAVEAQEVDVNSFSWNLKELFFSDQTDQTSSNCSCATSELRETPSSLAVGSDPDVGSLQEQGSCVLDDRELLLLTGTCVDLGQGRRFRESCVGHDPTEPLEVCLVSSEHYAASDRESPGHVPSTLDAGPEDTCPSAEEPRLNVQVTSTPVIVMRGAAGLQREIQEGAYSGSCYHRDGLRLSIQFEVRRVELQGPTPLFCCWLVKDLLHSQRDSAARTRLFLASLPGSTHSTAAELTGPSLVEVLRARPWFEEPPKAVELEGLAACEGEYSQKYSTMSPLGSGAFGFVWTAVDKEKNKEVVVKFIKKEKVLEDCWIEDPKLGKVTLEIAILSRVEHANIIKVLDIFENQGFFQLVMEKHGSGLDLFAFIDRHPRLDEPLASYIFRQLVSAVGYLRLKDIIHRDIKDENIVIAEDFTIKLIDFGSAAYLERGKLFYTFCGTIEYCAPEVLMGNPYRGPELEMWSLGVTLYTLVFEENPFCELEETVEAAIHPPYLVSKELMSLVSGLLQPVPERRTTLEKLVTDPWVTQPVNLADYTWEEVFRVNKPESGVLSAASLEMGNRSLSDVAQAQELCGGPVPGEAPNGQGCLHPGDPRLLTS
Chain of Serine/threonine-protein kinase pim-2 (Homo sapiens) (Q9P1W9 whole entry, looked up): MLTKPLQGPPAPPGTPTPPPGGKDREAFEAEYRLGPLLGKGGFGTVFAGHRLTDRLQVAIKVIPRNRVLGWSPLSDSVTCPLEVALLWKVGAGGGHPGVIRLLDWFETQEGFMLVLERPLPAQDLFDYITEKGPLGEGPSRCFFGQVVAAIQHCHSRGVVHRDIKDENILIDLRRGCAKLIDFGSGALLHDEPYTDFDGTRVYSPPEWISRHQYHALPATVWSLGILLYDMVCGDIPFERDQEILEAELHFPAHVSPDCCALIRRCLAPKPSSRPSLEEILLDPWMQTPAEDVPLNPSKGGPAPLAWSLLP
Chain of MAP kinase-interacting serine/threonine-protein kinase 2 (Homo sapiens) (Q9HBH9 whole entry, looked up): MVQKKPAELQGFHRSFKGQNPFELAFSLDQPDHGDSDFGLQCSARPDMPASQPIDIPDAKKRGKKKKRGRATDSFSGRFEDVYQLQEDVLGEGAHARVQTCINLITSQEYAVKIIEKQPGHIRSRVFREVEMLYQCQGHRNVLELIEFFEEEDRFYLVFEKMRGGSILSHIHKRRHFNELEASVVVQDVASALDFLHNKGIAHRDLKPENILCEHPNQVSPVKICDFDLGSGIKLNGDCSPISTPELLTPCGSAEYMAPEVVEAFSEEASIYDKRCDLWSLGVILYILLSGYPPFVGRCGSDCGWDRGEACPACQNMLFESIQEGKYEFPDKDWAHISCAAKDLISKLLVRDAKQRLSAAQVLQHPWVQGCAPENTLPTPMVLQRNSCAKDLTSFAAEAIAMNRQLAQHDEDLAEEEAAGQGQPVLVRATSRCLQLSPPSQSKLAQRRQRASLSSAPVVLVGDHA
Chain of MAP/microtubule affinity-regulating kinase 3 (Homo sapiens) (P27448 whole entry, looked up): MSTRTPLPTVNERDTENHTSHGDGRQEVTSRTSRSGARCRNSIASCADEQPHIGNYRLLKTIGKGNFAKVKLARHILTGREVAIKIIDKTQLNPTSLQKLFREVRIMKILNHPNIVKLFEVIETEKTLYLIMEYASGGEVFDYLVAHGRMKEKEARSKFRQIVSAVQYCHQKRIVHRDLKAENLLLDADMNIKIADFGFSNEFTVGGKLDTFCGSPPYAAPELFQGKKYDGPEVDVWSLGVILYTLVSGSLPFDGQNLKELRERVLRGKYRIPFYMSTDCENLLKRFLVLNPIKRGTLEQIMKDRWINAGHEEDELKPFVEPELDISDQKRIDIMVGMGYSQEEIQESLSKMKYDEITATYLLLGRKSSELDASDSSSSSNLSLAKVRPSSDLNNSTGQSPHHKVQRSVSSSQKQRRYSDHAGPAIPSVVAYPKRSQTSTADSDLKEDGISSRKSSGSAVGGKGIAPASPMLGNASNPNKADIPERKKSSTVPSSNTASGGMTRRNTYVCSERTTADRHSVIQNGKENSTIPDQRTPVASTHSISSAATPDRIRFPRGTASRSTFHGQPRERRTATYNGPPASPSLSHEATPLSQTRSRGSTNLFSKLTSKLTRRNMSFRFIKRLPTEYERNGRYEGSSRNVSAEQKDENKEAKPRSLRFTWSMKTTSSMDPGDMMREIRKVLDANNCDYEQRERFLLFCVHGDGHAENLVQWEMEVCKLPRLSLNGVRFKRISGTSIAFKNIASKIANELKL
Chain of MAP kinase-interacting serine/threonine-protein kinase 1 (Homo sapiens) (Q9BUB5 whole entry, looked up): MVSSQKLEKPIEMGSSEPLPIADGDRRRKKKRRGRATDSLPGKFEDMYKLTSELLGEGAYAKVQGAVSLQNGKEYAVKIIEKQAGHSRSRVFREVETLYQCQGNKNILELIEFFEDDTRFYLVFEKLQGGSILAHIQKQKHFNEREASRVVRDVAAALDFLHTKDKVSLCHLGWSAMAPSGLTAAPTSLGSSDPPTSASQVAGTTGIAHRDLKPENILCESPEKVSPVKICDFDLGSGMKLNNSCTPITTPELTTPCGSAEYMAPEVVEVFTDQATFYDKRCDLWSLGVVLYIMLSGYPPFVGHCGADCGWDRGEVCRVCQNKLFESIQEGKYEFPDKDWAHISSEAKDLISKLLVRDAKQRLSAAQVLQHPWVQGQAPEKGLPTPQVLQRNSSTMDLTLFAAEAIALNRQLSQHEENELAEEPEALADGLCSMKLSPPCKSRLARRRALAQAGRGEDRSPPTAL
Chain of Maternal embryonic leucine zipper kinase (Homo sapiens) (Q14680 whole entry, looked up): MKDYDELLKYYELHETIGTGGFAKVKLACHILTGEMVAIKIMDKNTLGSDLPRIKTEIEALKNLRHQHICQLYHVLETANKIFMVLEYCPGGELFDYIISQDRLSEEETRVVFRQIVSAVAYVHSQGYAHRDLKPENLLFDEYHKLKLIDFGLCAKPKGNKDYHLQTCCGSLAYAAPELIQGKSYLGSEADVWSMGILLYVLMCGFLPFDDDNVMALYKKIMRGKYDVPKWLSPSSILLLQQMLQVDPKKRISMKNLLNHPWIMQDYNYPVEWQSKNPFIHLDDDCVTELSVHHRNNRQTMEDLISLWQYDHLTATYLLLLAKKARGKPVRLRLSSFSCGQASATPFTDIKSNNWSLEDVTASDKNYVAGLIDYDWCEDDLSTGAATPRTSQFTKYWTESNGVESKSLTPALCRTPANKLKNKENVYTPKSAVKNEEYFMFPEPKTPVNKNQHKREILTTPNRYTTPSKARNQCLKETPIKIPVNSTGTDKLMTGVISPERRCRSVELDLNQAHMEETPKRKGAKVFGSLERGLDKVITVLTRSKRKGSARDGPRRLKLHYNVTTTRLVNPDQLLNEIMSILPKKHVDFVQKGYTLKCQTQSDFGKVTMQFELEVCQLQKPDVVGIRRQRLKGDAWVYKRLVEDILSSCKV
Chain of Serine/threonine-protein kinase MARK2 (Homo sapiens) (Q7KZI7 whole entry): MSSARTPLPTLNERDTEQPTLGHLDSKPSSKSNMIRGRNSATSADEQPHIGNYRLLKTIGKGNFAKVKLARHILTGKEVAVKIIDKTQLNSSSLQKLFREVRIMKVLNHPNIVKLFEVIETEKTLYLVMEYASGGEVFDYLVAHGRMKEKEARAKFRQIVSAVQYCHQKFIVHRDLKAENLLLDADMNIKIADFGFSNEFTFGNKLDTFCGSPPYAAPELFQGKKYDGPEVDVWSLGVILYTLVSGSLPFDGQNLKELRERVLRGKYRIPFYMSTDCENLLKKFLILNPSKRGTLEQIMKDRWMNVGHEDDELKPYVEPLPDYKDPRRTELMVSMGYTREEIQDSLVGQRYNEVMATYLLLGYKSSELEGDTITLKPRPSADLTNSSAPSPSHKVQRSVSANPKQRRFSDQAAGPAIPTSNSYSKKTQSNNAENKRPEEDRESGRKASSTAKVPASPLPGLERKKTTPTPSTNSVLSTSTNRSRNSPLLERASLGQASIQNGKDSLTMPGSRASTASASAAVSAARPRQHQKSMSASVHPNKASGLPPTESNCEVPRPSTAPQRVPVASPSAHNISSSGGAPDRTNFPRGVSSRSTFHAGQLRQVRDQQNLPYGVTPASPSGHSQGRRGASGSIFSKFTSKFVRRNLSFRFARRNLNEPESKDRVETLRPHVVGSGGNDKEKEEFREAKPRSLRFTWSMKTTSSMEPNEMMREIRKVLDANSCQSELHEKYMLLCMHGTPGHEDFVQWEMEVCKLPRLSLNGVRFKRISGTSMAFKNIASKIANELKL

One may read the inhibition as the change of the read-out against control, counted positive when it falls. As to `Cc1ccc2c(-c3ccnc(Nc4ccccc4)n3)c(-c3ccc(F)cc3)nn2n1`, the inhibition in experiment [1] stood at 0.65%; in experiment [2], 1.31%; in [3], 1.67%; in experiment [4] it was 1.41%; in [5], 5.51%; in [6], 0.98%. Moreover, the inhibition in experiment [7] was found to be 1.88%; in [8], 0.04%; in [9] it was 0.75%; in experiment [10], 0.87%; in experiment [11], 1.15%; in experiment [12], 0.46%. For the same compound, the inhibition in experiment [13] is -1.64%; in experiment [14], 1.5%; in experiment [15], 4.45%; in experiment [16], 4.39%; in [17], 1.91%; in [18], -0.18%. Also, the inhibition was -0.05% in experiment [19] and -0.3% in experiment [20].
Turning to `CC1=C(C(=O)Nc2cc(Cl)c3[nH]ncc3c2)C(c2ccc(C(F)(F)F)cc2)CC(=O)N1` (stereo not given), the inhibition came to 9.91% in experiment [1]; 1.64% in experiment [2]; 3.1% in experiment [3]; 5.47% in experiment [4]; 7.81% in experiment [5]; 2.74% in experiment [6]. In addition, the inhibition in [7] is 7.79%; in experiment [8], 2.19%; in [9], 5.02%; in experiment [10] it was 1.6%; in [11], 5.38%; in experiment [12], -0.35%. Further, the inhibition came to 0.16% in [13]; 3.83% in experiment [14]; 6.61% in experiment [15]; 3.02% in [16]; 4.01% in experiment [17]; 0.67% in experiment [18]. Moreover, the inhibition was determined as 0.15% in experiment [19] and 0.31% in [20].
Turning to `Cc1cccc(Nc2ncc(-c3ccccc3)o2)c1`, the inhibition in [1] is 9.41%; in experiment [2] it was 1.51%; in [3] it was 6.57%; in experiment [4], 3.78%; in experiment [5], 9.64%; in experiment [6] it was 1.9%. Besides, the inhibition in [7] is 1.76%; in experiment [8], 3.35%; in experiment [9] it was 8.3%; in [10], 2.22%; in [11] it was 6.99%; in experiment [12], -0.74%. Moreover, the inhibition in experiment [13] is 1.15%; in experiment [14], 2.49%; in experiment [15], 0.97%; in experiment [16] it was 2.92%; in [17], 3.71%; in [18], 1.11%. In addition, the inhibition in experiment [19] was determined as 0.94%; in [20] it was 0.15%.
For the compound `COc1cc(/C=N/Nc2ncnc3[nH]ncc23)ccc1O`, the inhibition came to 30.6% in experiment [1]; 1.99% in [2]; 15.4% in [3]; 15.3% in experiment [4]; 75.5% in experiment [5]; 4.69% in experiment [6]. Also, the inhibition in [7] is 22.6%; in experiment [8] it was 3.33%; in experiment [9], 25.7%; in [10] it was 4.08%; in experiment [11], 17.5%; in experiment [12], -0.24%. For the same compound, the inhibition in [13] was 1.75%; in [14] it was 4.58%; in experiment [15] it was 16.6%; in experiment [16], 4.03%; in [17], 8.53%; in experiment [18] it was 1.55%. Also, the inhibition in experiment [19] came to 10.9%; in experiment [20] it was 0.15%.
For `COc1cc(Nc2nccc(Nc3ccc4c(C)n[nH]c4c3)n2)cc(OC)c1OC`, the inhibition stood at 9.39% in experiment [1]; 1.78% in experiment [2]; 8% in [3]; 3.21% in [4]; 8.73% in experiment [5]; 2.01% in experiment [6]. Besides, the inhibition in [7] stood at 13.5%; in experiment [8] it was 2.68%; in experiment [9] it was 19.2%; in experiment [10], 1.57%; in experiment [11] it was 8.17%; in [12], 1.32%. Moreover, the inhibition in [13] was 0.33%; in experiment [14] it was -0.65%; in experiment [15], 5.26%; in [16], 2.27%; in experiment [17], 0.52%; in [18], 1.13%. The values for the inhibition in experiment [19] and in experiment [20] were 1.26% and 1.46%, respectively.
Regarding `Cc1cccc2c1NC(=O)/C2=N\Nc1ccc(S(N)(=O)=O)cc1`, the inhibition stood at 2.38% in experiment [1]; 1.25% in [2]; 2.15% in experiment [3]; 3.77% in [4]; 2.1% in [5]; 1.62% in [6]. In addition, the inhibition in experiment [7] worked out at 2.53%; in experiment [8], 0.84%; in experiment [9], 1.26%; in experiment [10] it was 0.47%; in [11], 1.34%; in experiment [12] it was 0.5%. Besides, the inhibition in experiment [13] is -1.79%; in [14], -1.4%; in experiment [15] it was 2.98%; in experiment [16] it was 3.6%; in experiment [17], 2.88%; in experiment [18], 1.4%. Also, the inhibition is -0.19% in [19] and 0.28% in [20].
On to `COc1cc(N2CCN(C(C)C)CC2)ccc1Nc1nc(Nc2ccc(F)cc2C(N)=O)c2cc[nH]c2n1`, for which the inhibition in [1] was determined as 67.4%; in [2], 4.23%; in [3], 37.8%; in experiment [4], 18%; in [5], 78.3%; in experiment [6], 0.9%. For the same compound, the inhibition is 1.83% in experiment [7]; 1.81% in experiment [8]; 8.99% in [9]; 5.75% in experiment [10]; 39.3% in [11]; -0.71% in experiment [12]. The inhibition stood at 2.69% in experiment [13]; 58.2% in experiment [14]; 78.1% in [15]; 19.1% in experiment [16]; 64.7% in [17]; 3.27% in experiment [18]. Further, the inhibition in experiment [19] was 25.3%; in [20], -0.44%.
